This note sets out measurements from the supplement of paper PMC7366291.

Common to all, as to conditions: 25 µM; exposure: 24-48 hpf
For assay [1], the system named is Danio rerio Tg(wt1b:EGFP) embryo, pronephros. Description: glomerular separation, fold change vs DMSO control; higher = glomeruli further apart (abnormal). In outline:
(§1)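 Dechorionated Tg(wt1b:EGFP) zebrafish embryos were kept from 24 to 48 hpf at 28.5°C in HEPES-buffered E3 containing 0.003% PTU, 0.5% DMSO and 25 μM compound. The pronephroi were then imaged from the dorsal side in agarose-filled 96-well plates at 470 nm with 10 z-slices, and 16 reference points were placed by hand on maximum projections in Fiji so that a macro could calculate distances and angles. Values lying more than 2 SD from the mean of a feature were discarded. Every feature is given as a fold change against the mean of DMSO-treated embryos from the same day.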

The test system is the same in assay [2]. The assay is described as follows: glomerular width (mean of left and right), fold change vs DMSO control; higher = wider glomerulus. The gist of the method:
as §1

Assay [3] shares this test system. Description: fraction of imaged embryos annotated as normal kidney; higher = less nephrotoxic; extreme values may be limits of the assay. In outline:
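The read-out is the proportion of embryos in each treatment manually annotated as normal-kidney. Exposure ran from 24 to 48 hpf at 28.5°C in 12-well plates, using dechorionated Tg(wt1b:EGFP) zebrafish embryos in 5 mM HEPES-buffered E3 with 0.003% PTU, 0.5% DMSO and 25 μM compound. For imaging, larvae were anaesthetised with tricaine, positioned dorsally in agarose-filled 96-well plates and captured by widefield fluorescence (470 nm, 10 z-slices), with scoring done on maximum projections.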

The test system is the same in assay [4]. The assay is described as follows: pronephric angle neck segment to proximal convoluted tubule (mean of left and right), fold change vs DMSO control; higher = larger pronephric angle. In outline:
as §1

Each structure is given as a SMILES string. Structures can show the parent of a compound that is named as a salt. ± gives the standard deviation or the standard deviation of the averaged measurements.

For `c1ccc([C@H]2CN3CCSC3=N2)cc1` [Levamisole hydrochloride], in assay [1], the glomerular separation was 0.699 ± 0.16. Besides, the glomerular width in assay [2] turned out to be 1.08 ± 0.018. For the same molecule, in assay [3], the “fraction of imaged embryos annotated as normal kidney” value (from here on “fraction of imaged embryos annotated”) is 0.917. Further, the “pronephric angle neck segment” value in assay [4] worked out at 0.979 ± 0.016.

Regarding `N=C(N)N1CCc2ccccc2C1` [Debrisoquin sulfate], the glomerular separation in assay [1] came out at 1.02 ± 0.24. The molecule further displayed a glomerular width in assay [2] of 0.9804 ± 0.0064. Also, the “fraction of imaged embryos annotated” value in assay [3] was 0.667. In assay [4], the “pronephric angle neck segment” value was determined as 1.01 ± 0.01.

As to `c1ccc(C2CN3CCSC3=N2)cc1` (configuration not stated) [Tetramisole hydrochloride], the glomerular separation in assay [1] was 0.817 ± 0.29. In assay [2], the glomerular width came to 1.05 ± 0.032. For the same molecule, the “fraction of imaged embryos annotated” value in assay [3] is 0.75. Also, the “pronephric angle neck segment” value in assay [4] turned out to be 0.94 ± 0.035.

As for `OC(CCN1CCCC1)(c1ccccc1)C1CCCCC1` (configuration not stated) [Procyclidine hydrochloride], the glomerular separation in assay [1] came to 0.639 ± 0.26. The glomerular width in assay [2] worked out at 1.1 ± 0.013. The “fraction of imaged embryos annotated” value in assay [3] turned out to be 0.833. Besides, the “pronephric angle neck segment” value in assay [4] came to 0.954 ± 0.035.

`CC(C(=O)O)c1ccc(C(=O)c2cccs2)cc1` (configuration not stated) [Suprofen] came in with a glomerular separation in assay [1] of 1.78 ± 0.63. For the same molecule, in assay [2], the glomerular width is 1.02 ± 0.14. For the same molecule, the “fraction of imaged embryos annotated” value in assay [3] amounted to 0.75. The “pronephric angle neck segment” value in assay [4] came out at 1.03 ± 0.081.

For the molecule `CO[C@@H]1[C@@H](O[C@@H]2O[C@H](C)[C@@H](O[C@H]3C[C@@](C)(O)[C@@H](OC(=O)CC(C)C)[C@H](C)O3)[C@H](N(C)C)[C@H]2O)[C@@H](CC=O)C[C@@H](C)[C@@H](O)/C=C/C=C/C[C@@H](C)OC(=O)C[C@H]1OC(C)=O` [Josamycin], the glomerular separation in assay [1] worked out at 1.16 ± 0.39. The molecule further showed a glomerular width in assay [2] of 1.13 ± 0.093. Moreover, the “fraction of imaged embryos annotated” value in assay [3] stood at 0.909. Also, in assay [4], the “pronephric angle neck segment” value came to 1.0423 ± 0.00028.

In the case of `Cc1cc(C(=O)NNCc2ccccc2)no1` [Isocarboxazid], in assay [1], the glomerular separation was 1.01 ± 0.72. In assay [2], this molecule returned a glomerular width of 1.21 ± 0.067. The “fraction of imaged embryos annotated” value in assay [3] was 0.25. Further, the “pronephric angle neck segment” value in assay [4] amounted to 1.382 ± 0.0021.

Molecule `COc1c(N2C[C@@H]3CCCN[C@@H]3C2)c(F)cc2c(=O)c(C(=O)O)cn(C3CC3)c12` [Moxifloxacin] registered a glomerular separation in assay [1] of 0.919 ± 0.39. In addition, in assay [2], the glomerular width was 0.971 ± 0.024. Besides, the “fraction of imaged embryos annotated” value in assay [3] is 0.909. Further, the “pronephric angle neck segment” value in assay [4] is 0.998 ± 0.029.

As for `O=c1[nH]c(=O)n([C@H]2C[C@H](O)[C@@H](CO)O2)cc1C(F)(F)F` [Trifluridine], in assay [1], the glomerular separation amounted to 0.965 ± 0.28. This molecule also showed a glomerular width in assay [2] of 0.9839 ± 0.0047. Also, the “fraction of imaged embryos annotated” value in assay [3] was 0.917. In addition, the “pronephric angle neck segment” value in assay [4] was determined as 0.99 ± 0.013.

In assay [1], `Cn1c(=O)c2[nH]cnc2n(C)c1=O` [Aminophylline] displayed a glomerular separation of 0.664 ± 0.15. In addition, in assay [2], the glomerular width amounted to 0.992 ± 0.021. Further, the “fraction of imaged embryos annotated” value in assay [3] was found to be 1. Further, in assay [4], the “pronephric angle neck segment” value is 0.871 ± 0.011.

On to `CC1CCc2cc(F)cc3c(=O)c(C(=O)O)cn1c23` (configuration not stated) [Flumequine], for which the glomerular separation in assay [1] worked out at 2.57 ± 1.2. Also, the glomerular width in assay [2] was 1.05 ± 0.023. Moreover, in assay [3], the “fraction of imaged embryos annotated” value worked out at 0.583. Also, the “pronephric angle neck segment” value in assay [4] came out at 1.15 ± 0.046.

For `C[N+](C)(CCOc1ccccc1)Cc1ccccc1.O=C([O-])c1cc2ccccc2cc1O` [Bephenium hydroxynaphthoate], in assay [1], the glomerular separation came out at 2.05 ± 0.8. The molecule further registered a glomerular width in assay [2] of 0.9959 ± 0.0015. The “fraction of imaged embryos annotated” value in assay [3] was found to be 0.583. For the same molecule, the “pronephric angle neck segment” value in assay [4] worked out at 1.17 ± 0.053.

As for `COc1cc([S+](C)[O-])ccc1-c1nc2cccnc2[nH]1` (configuration not stated) [Sulmazole], the glomerular separation in assay [1] is 0.979 ± 0.27. The glomerular width in assay [2] amounted to 1.05 ± 0.015. In assay [3], the “fraction of imaged embryos annotated” value was found to be 0.833. Besides, in assay [4], the “pronephric angle neck segment” value turned out to be 0.9818 ± 0.0097.
